# The full ranking holds about 13,000 compounds; the median of “IFI” is about 4, and the highest 2% start at about 17. This is one part of a sample in which the highest values are shown more often than they occur.
# Assay: GSK_TCMDC: Inhibition Frequency Index (IFI). The number of non-kinase HTS assays where a compound showed > 50 % inhibition, expressed as a percentage of the number of such assays in which the compound was tested
# Format: functional
row,SMILES,IFI [%]
1,CC(C)NCC(=O)Nc1cccc(C(=O)Nc2cccc(C(F)(F)F)c2)c1,2.04
2,CCn1c(-c2nonc2N)nc2c(-c3ccccc3)ncc(OCCCNCCCN3CCOCC3)c21,3.08
3,O=C(Nc1ccc(CN2CCOCC2)cc1)c1ccc(-c2ccc(Cl)cc2)o1,2.78
4,Oc1ccc(CCNCCCCCCNCCc2ccc(Br)cc2)cc1O,5.15
5,CC(C)COc1ccc(Cl)cc1Cc1nc(-c2nc3ccc(CN4CCCC4)cc3[nH]2)co1,16.1
6,COCCN1CCN(Cc2ccc(-c3ccc(-c4nc5cc(F)ccc5[nH]4)cc3)cc2)CC1,4.9
7,CCn1c(-c2nonc2N)nc2c(-c3cccc(NC(=O)NCc4ccccc4)c3)ncc(OCCCN)c21,12.9
8,Cc1cc(NCCc2ccccc2)nc(NC(=N)Nc2cccc([N+](=O)[O-])c2)n1,6.21
9,CN(C)CCC(O)C=C(c1ccc(Cl)cc1)c1ccc(Cl)cc1 (stereo not given),4.69
10,CCOc1cc2ncnc(Nc3ccc(OCc4c(F)cccc4F)c(OC)c3)c2cc1OCC,0
11,CN1CCC(NCc2cccc(-c3cccc(S(=O)(=O)NCc4ccccc4)c3)c2)CC1,11.2
12,OC(CNc1ccnc(Nc2cccc(Cl)c2)n1)c1cccc(C(F)(F)F)c1 (stereo not given),13.3
13,COc1ccc(CC2(c3ccc(F)cc3)N=C(N)N(CCCc3ccc4c(c3)OCO4)C2=O)cc1 (stereo not given),6.45
14,Oc1ccc(CCNc2nc(NCCCOc3cccc(-c4ccccc4)c3)nc(N3CCNCC3)n2)cc1,18.8
15,CC(C)COc1ccc(Cl)cc1Cc1nc(-c2nc3ccc(CN4CCN(C)CC4)cc3[nH]2)co1,5.81
16,Cc1nc(C)c(-c2ccc(S(=O)(=O)c3ccc(Cl)cc3)cc2)c(O)c1Cl,0.78
17,O=C(Nc1ccccc1)N(Cc1cccc(-c2cccc(CNCCc3ccccc3)c2)c1)C1CCN(Cc2ccccc2)CC1,12.3
18,CC(C)C[C@H](NC(=O)c1cc2ccccc2s1)C(=O)N[C@H]1CCN(Cc2ccc(I)c(OC3CCN(C)C3)c2)C1 (stereo not given in full),16.7
19,COc1ccc(-c2nc3cccnc3n2CC(=O)Nc2c(C)cc(C)cc2C)c(OC)c1,5.56
20,COc1ccc2[nH]c(C(=O)Nc3ccc4[nH]c(-c5ccccc5)nc4c3)cc2c1,7.69
21,CCCCNC(=N)Nc1ccc(OCCCOc2ccc(NC(=N)NCCCC)cc2)cc1,2.99
22,Cc1ccc2c(=NN=Cc3cccc(Cl)c3)cc(C)[nH]c2c1,10.1
23,COc1cc(NCC(O)CNc2cc(OC)c3ccccc3n2)nc2ccccc12,8.51

row,SMILES,IFI [%]
1,Cc1cc(N[C@@H](Cc2ccccc2)C(=O)NCc2cccc(F)c2)nc(Nc2ccccc2)n1,4.76
2,Oc1ccc(CCNc2nc(NCCCOc3cccc(CN4CCCCC4)c3Cl)nc(N3CCNCC3)n2)cc1,4.69
3,COc1cc([N+](=O)[O-])ccc1NC(=O)Nc1ccc(OC(F)(F)F)cc1,18.4
4,CCC1(c2ccccc2)N=C(N)N(CCCc2ccccc2)C1=O (stereo not given),7.14
5,COC(=O)c1ccc(-c2ccc(-c3cccnc3)cc2C)cc1,21.7
6,COc1ccccc1CCN(C)CCN1CCC(NC(=O)c2ccc(-c3ccc(C(F)(F)F)cc3)cc2)CC1,6.19
7,COc1ccc(O)c(C(=O)c2cc(C#N)c(=O)n(-c3ccc(Oc4ccccc4)cc3)c2)c1,3.52
8,Clc1ccc(Nc2nc3nonc3nc2Nc2ccc(Cl)c(Cl)c2)cc1,19.4
9,Cc1[nH]c(C)c(-c2ccc(OCc3cccc(C(F)(F)F)c3)nc2)c(=O)c1Br,13.8
10,O=C(Nc1ccc([N+](=O)[O-])cc1)Nc1cc(C(F)(F)F)ccc1F,8.62
11,O=C(/C=C/c1ccc(Cl)c(Cl)c1)NCCCCCN1CCC(c2c[nH]c3c(-c4ccccc4)cccc23)CC1,8.09
12,C[C@@H]1CC[C@H](NC(=O)[C@H](CC2CCCC2)NC(=O)N2CCNCC2)C(=O)CN1S(=O)(=O)c1ccccn1,5.93
13,CCOC(=O)c1cc(C(=O)NCCCCN2CCC(c3cn(C)c4ccccc34)CC2)ccc1-c1ccc(C(F)(F)F)cc1,5.31
14,C[C@H]1CN(Cc2cccc(-c3cc(CNC(=O)c4cccc(C(=O)c5ccc(Cl)c(Cl)c5)c4)ccc3F)c2)CCN1,18.6
15,COc1ccccc1-c1ccc(C(=O)NCC2CCCN(Cc3cccc(C(F)(F)F)c3)C2)s1 (stereo not given),3.7
16,c1ccc2c(CNCCCN3CCN(CCCNCc4c5ccccc5cc5ccccc45)CC3)c3ccccc3cc2c1,15.3
17,CC[C@H](C)CNC(=O)c1cccc(-c2ccc(CN3CCC(N4CCCC4)CC3)cc2)n1,9.09
18,FC(F)(F)c1ccc2[nH]c(-c3cccc(-c4cccc(CN5CCN(c6ccncc6)CC5)c4)c3)nc2c1,11.5
19,CNCCNCc1cccc(-c2ccc(-c3nc4cc(C(F)(F)F)ccc4[nH]3)s2)c1,8
20,CCN(CC)C(C)(C)CN(Cc1ccc(-c2ccc(C(F)(F)F)cc2)cc1)C(=O)Cn1c(CCc2cccc(F)c2F)nc(=O)c2ccccc21,6.94
21,Cc1ccc(NC(=O)Nc2ccc(Cl)cc2)cc1-c1ccc(C(=O)Nc2ccncc2)cc1,21.1
22,C[C@H](Cc1ccc(OCCCCCCCOc2ccc(C[C@@H](C)NC[C@H](O)c3cccc(Cl)c3)cc2)cc1)NC[C@H](O)c1cccc(Cl)c1,22.1
23,N=C(N)Nc1nc(-c2ccc(NC(=N)N3CCC[C@H]3CN3CCCC3)cc2)cs1,2.17

row,SMILES,IFI [%]
1,C[C@H](Cc1ccc(OCCCCCCOc2ccc(C[C@@H](C)NC[C@H](O)c3cccc(Cl)c3)cc2)cc1)NC[C@H](O)c1cccc(Cl)c1,16.9
2,CN(C)c1ccc(NC2=NC(N)=NC(C)(C)N2)cc1,1.82
3,CC(C)COc1ccc(Cl)cc1Cc1ccc(-c2nc3ccc(F)c(F)c3[nH]2)o1,11.3
4,CCCCCCNC(=N)c1ccc(OCCCCCOc2ccc(C(=N)NCCCCCC)cc2)cc1,12.3
5,COc1ccc(C#Cc2ccc(-c3c(C)[nH]c(C)c(Cl)c3=O)cc2)cc1,0.88
6,COc1ccc(Nc2c3ccc(Cl)cc3nc3ccc(OC)cc23)cc1,5.11
7,CCn1c(-c2nonc2N)nc2c(Cl)ncc(O[C@H](CCN)c3ccccc3F)c21,23.1
8,Cc1ccccc1C1CCN(C2CCC(NC(=O)c3cc4cc(C(C)C)ccc4[nH]3)CC2)CC1 (stereo not given),19.6
9,O=C(Nc1ccc(Cl)c(Cl)c1)Nc1cc(C(F)(F)F)ccc1Cl,5.71
10,CCCc1cccc(OC)c1OCCCON1C(N)=NC(N)=NC1(C)C,4.51
11,FC(F)(F)c1cccc(CCNc2nccc(NCc3ccc(Cl)cc3Cl)n2)c1,25
12,CC1CCN(Cc2cccc(C(=O)NCc3ccc(F)c(-c4cccc(CN5CCN[C@@H](C)C5)c4)c3)c2)CC1,5.04
13,COC(=O)C(c1ccc(NC(=O)[C@H](CC(C)C)NC(=O)OC(C)(C)C)cc1)c1ccc(NC(=O)[C@H](CC(C)C)NC(=O)OC(C)(C)C)cc1,0
14,CC1(C)NC(N)=NC(=N)N1OCCCCOc1ccccc1,2.17
15,Cc1ccc(CNC(=O)[C@H](Cc2ccccc2)Nc2cc(C)nc(NCC3CCCCC3)n2)cc1,24.3
16,NC1=NC2(CCCCC2)N(OCCCCCCC2CCCCC2)C(N)=N1,27.6
17,COc1cc2ccccc2c(OC)c1CCNCCCCNCCc1c(OC)cc2ccccc2c1OC,14.5
18,CCCCN1CCN(c2cc(NS(=O)(=O)c3ccc(C(=O)Nc4ccc(C(F)(F)F)cc4)cc3)ccc2OC)CC1,3.97
19,COc1ccc(O)c(C(=O)c2cc(C(=O)NC3CCCCC3)c(=O)n(C3CCCCC3)c2)c1,10.8
20,NCC1CCCN1Cc1cccc(-c2ccc(-c3nc4ccccc4[nH]3)s2)c1 (stereo not given),0.97
21,Cc1cc(N[C@@H](CC(C)C)C(=O)NCCc2ccccc2)nc(NCC2CCCCC2)n1,16.3
22,Cc1cccc(C)c1N1CCN(C2CCC(NC(=O)c3cc4ccccc4[nH]3)CC2)CC1 (stereo not given),13.2
23,CCCOc1cc2c(cc1OCCC)C(C=Cc1ccc(Cl)cc1Cl)=NC(C)C2 (stereo not given),19

row,SMILES,IFI [%]
1,COc1ccc(Cc2cccc(C(C(=O)NCc3cc(Cl)cc(Cl)c3)N3CCN(C)CC3)c2)cc1 (stereo not given),7.75
2,COc1c(OC)c(OC)c2ccccc2c1CCNCCCCNCCc1c(OC)c(OC)c(OC)c2ccccc12,18.3
3,Cc1ccc(CNC(=O)[C@H](Cc2ccccc2)Nc2ccnc(NCC3CCCCC3)n2)cc1,11.1
4,O=C(CCc1c[nH]cn1)Nc1ccc(-c2ccc(-c3nc4cc(F)ccc4[nH]3)cc2)cc1,6.48
5,Cc1cc(C)c(CON2C(=N)N=C(N)NC2(C)C)cc1C,3.57
6,CC(C)COc1ccc(Cl)cc1Cc1ccc(-c2nc3ccc(C(F)(F)F)cc3[nH]2)o1,11.3
7,Cc1c(Cl)cccc1N=C(S)NN=Cc1ccccn1,6.3
8,CNCc1cccc2nc(-c3ccc(Cc4cc(Cl)ccc4OCC(C)C)o3)[nH]c12,16.7
9,Nc1ccc(-c2nc3cc(C4=N[C@H]5CCCC[C@H]5N4)ccc3o2)cc1[N+](=O)[O-],1.41
10,CCCOc1ccc2ccccc2c1CNCCCCCCNCc1c(OCCC)ccc2ccccc12,17.6
11,Cc1ccccc1C1CCN(C2CCC(NC(=O)/C=C/c3ccc4c(c3)OC(F)(F)O4)CC2)CC1 (stereo not given),17.2
12,Nc1nc2c(ncn2COC(COCc2ccccc2)COCc2ccccc2)c(=O)[nH]1.Nc1nc2ncn(COC(COCc3ccccc3)COCc3ccccc3)c2c(=O)[nH]1,0
13,Nc1c2ccccc2nc2cc([N+](=O)[O-])ccc12,6.92
14,CC(CNC(=O)[C@H]1CNCCN1C(=O)CCCc1ccccc1)c1ccccc1 (stereo not given in full),2.84
15,COc1ccc2c(N/N=C/c3ccccc3[N+](=O)[O-])ccnc2c1,3.62
16,O=C(Nc1ccc(Cl)c(C(F)(F)F)c1)N[C@H]1CCN(CCCCCNC(=O)C2CC2c2ccc(Cl)c(Cl)c2)C1 (stereo not given in full),12.2
17,COc1cccc(NC(=O)Cn2c(C)c(C#N)c3ccccc32)c1,0
18,COc1cc2cc(C(=O)Nc3ccccc3)c(N)nc2cc1OC,1.28
19,CCCCCCCCNCc1c(O)ccc2ccccc12,7.69
20,Nc1c2c(nc3ccc(NC(=O)c4ccccc4)cc13)CCCC2,2.86
21,N#Cc1cc(C(=O)c2cc(Br)ccc2O)cn(-c2cc(Cl)cc(Cl)c2)c1=O,20.6

# From ChEMBL document CHEMBL1157539, “Thousands of chemical starting points for antimalarial lead identification” (Nature, 2010)
